# Cycloheximide cs: Cycloheximide Counterscreen for Small Molecule Inhibitors of Shiga Toxin; cell reporter, cycloheximide protein synthesis inhibition counterscreen; max response, %; actives 12% (n = 300,000); in the data active means max response mostly above about 13%, no sharp cut-off; inactive means mostly below about 14%; further: read at 38.3 µM for the half of the compounds with a filed dose
# Pf growth 48h: Primary qHTS for delayed death inhibitors of the malarial parasite plastid, 48 hour incubation; P. falciparum luciferase growth in erythrocytes, 48 h; Potency, µM (doses to about 28.7 µM), actives largely listed as inhibitors; actives 5.9% (n = 310,000); AID 504832, 2011
#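 Erythrocytes infected with P. falciparum carrying an integrated firefly luciferase reporter (2% hematocrit, 0.1% parasitemia final) were exposed to compounds in RPMI 1640 with 0.5% Albumax at 37 C, 5% CO2. Growth inhibition was scored as reduced luminescence.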
# Shiga inhibitor: A qHTS for Small Molecule Inhibitors of Shiga Toxin. actives 9.2% (n = 290,000). AID 2315, 2010. Vero cells, Shiga toxin protein synthesis inhibition reporter. inhibition, % at 38.7 µM; in the data active means inhibition mostly above about 28%, no sharp cut-off; inactive means mostly below about 43%
# LmPK inhibitor: qHTS Assay for Inhibitors of Leishmania Mexicana Pyruvate Kinase (LmPK) | Q27686 | actives 0.37% (n = 290,000) | purified LmPK, Kinase-Glo ATP luminescence, 1 h | Potency, µM (top dose mostly 57.5 µM), usual class: inhibitors | AID 1721, 2009
# Target sequence (Q27686 whole entry, looked up): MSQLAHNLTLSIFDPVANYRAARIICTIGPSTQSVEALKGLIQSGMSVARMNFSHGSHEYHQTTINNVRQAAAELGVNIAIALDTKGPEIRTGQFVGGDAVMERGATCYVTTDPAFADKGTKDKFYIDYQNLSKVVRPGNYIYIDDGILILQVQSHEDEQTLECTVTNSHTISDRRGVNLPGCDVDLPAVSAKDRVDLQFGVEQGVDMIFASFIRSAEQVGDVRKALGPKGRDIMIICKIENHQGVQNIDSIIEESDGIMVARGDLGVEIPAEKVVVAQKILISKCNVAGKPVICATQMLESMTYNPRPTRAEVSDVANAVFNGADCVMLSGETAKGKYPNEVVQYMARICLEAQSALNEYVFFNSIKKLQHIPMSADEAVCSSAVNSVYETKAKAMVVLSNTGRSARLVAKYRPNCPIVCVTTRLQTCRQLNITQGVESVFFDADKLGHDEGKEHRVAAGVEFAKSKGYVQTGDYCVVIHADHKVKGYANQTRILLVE
#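 qHTS format; LmPK 0.1 nM; substrates PEP 0.5 mM and ADP 0.1 mM. One-hour room-temperature incubation, then coupled luciferase luminescence; 0.5 nM enzyme wells mark activation.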
# Pf growth 96h: Primary qHTS for delayed death inhibitors of the malarial parasite plastid, 96 hour incubation; P. falciparum luciferase reporter growth, 96 h; AID 504834, 2011; Potency, µM (titrated, usually from 28.7 µM), usual class: inhibitors; actives 6.9% (n = 320,000)
#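 96 h incubation, 37 C, 5% CO2, of luciferase-reporter P. falciparum-infected RBCs (2% hematocrit, 0.05% parasitemia final) with test compounds; endpoint luminescence.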
# A number is an active result; . = inactive; ? = inconclusive; / = no result given; [ ] = remark or other dose. A selection: hits, their analogues and other compounds. The true share with any hit is near 22%. Unless noted, the call rests on the fitted dose curve; in most records, active means well fitted inhibition curve with a large enough effect; inconclusive means small, poorly fitted or top-dose-only effect, or another doubt; inactive means no such curve, though single readings can be large or run the other way.
SMILES,Cycloheximide cs,Pf growth 48h,Shiga inhibitor,LmPK inhibitor,Pf growth 96h
COc1ccc(C(=O)NC2CCCCC2)cc1OC1CCN(C(C)C)CC1,.,?,.,.,6.57µM
COc1cccc(C(=O)Nc2nc3c(c(=O)[nH]2)CCCC3)c1,20,/,.,.,.
Cc1cc(C)n(C(N)=NC(=O)c2ccc([N+](=O)[O-])cc2)n1,28.4,.,40.4,.,.
O=C(NCc1ccccc1)c1ccc2c(c1)OCCO2,23,.,.,.,.
O=C(NCc1ccccc1)C(=O)Nc1nccs1,.,.,.,.,.
CCCc1ccc(C(=O)NNc2ccccc2F)cc1,20,.,77,.,.
CCC1CCCCN1C(=O)CCS(=O)(=O)c1ccccc1 (configuration not stated),34.2,.,76.1,.,.
O=C(OCc1ccccc1)N1CCCC1/C=C/CN1CCOCC1 (configuration not stated),.,.,.,.,.
O=C(CN(C(=O)Cn1nnc(-c2cccs2)n1)c1ccc2c(c1)OCCO2)NC1CCCCC1,32,.,56,.,.
CCc1ccc(NC(=O)Cn2cnc([N+](=O)[O-])c2)cc1,.,.,.,.,.
COc1ccc(OCCOc2ccc(/C=C3\C(=N)N4N=C(C)SC4=NC3=O)cc2)cc1,/,.,/,/,.
CCNC(=S)NNC(=O)c1cccs1,.,.,.,.,.
Cc1cc(C=C2C(=O)c3ccccc3C2=O)c(C)n1-c1ccc(C(=O)O)cc1,.,.,.,.,.
O=C(Nc1nc2cc3c(cc2s1)OCO3)c1ccco1,49,.,86,16µM,.
CC(=O)Nc1ccccc1OCc1nnc(-c2ccccc2Cl)o1,.,.,.,.,.
O=C(N/N=C/c1ccc[nH]1)c1sc2ccccc2c1Cl,47,?,146,.,6.6µM
CCCSC1=C(C#N)C(c2cccs2)C(C(=O)Nc2ccccc2)=C(C)N1 (configuration not stated),.,8.3µM,.,.,.
CC(C)NCCCOc1ccc(Cl)cc1Br,31,?,36,.,?
CCC(=O)Oc1ccc(C(=O)Nc2ccc([N+](=O)[O-])cc2)cc1,40,.,102,.,?
Cc1ccccc1-n1nnnc1SCC(=O)Nc1ccc(N2CCN(C)CC2)cc1,.,.,.,.,.
CCn1c(C)nc2cc(NC(=O)Nc3cccc(C(C)=O)c3)ccc21,20.7,.[0.00184 µM],.,.,.
CC(C)CN1CCC(CNC(=O)CCc2nnc(Cc3c[nH]c4ccccc34)o2)CC1,.,.,.,.,?
CN(C)c1ccc(C(=S)N2CCCCC2)cc1,23,.,37,.,.
CCO[C@@H]1OC(C(=O)N2CCN(Cc3ccc4c(c3)OCO4)CC2)=C[C@H](c2ccc(C(F)(F)F)cc2)[C@H]1CCCO,.,1.47µM,.,.,2.33µM
COC(=O)CC(NC(=O)c1cccs1)c1ccc(OC)c(OC)c1 (configuration not stated),.,.,.,.,.
SMILES,Cycloheximide cs,Pf growth 48h,Shiga inhibitor,LmPK inhibitor,Pf growth 96h
COc1ccc(/C=N/NC(=O)c2ccc3ccccc3c2)cc1OS(=O)(=O)c1ccc(NC(C)=O)cc1,.,?,.,.,?
COc1ccc(C(=O)N[C@H](C(=O)N2CCN(c3ccccc3F)CC2)C(C)C)cc1,.,.,.,.,.
CC(=O)Oc1ccc(C(=O)Nc2cccc(NC(=O)c3ccco3)c2)cc1,.,.,.,.,?
CC(=O)N1c2ccc(S(=O)(=O)N3CCCC(C(=O)NCc4ccccc4Cl)C3)cc2CC1C (configuration not stated),.,?,.,.,?
CCOC(=O)c1sc2nc3c(cc2c1N)COC(C(C)C)C3 (configuration not stated),56.9,.,157.5,.,.
C/C(=N\Nc1ccccn1)c1ccc2c(c1)OCO2,44.1,.,71.7,.,.
O=c1[nH]c(/C=C/c2ccccc2F)nc2ccccc12,34.0,.,70.7,.,.
CCC1CCC2(CC1)NC(=O)N(CC(=O)Nc1ccc(OC)c(Cl)c1)C2=O (configuration not stated),/,.,/,/,.
Cc1cc(C)nc(OC(=O)c2c(Cl)cc(Cl)cc2Cl)n1,.,.,.,.,.
CCOC(=O)c1c(N)sc(C(=O)N2CCCC2)c1C,.,/,.,.,.
Cc1ccc(Oc2ccc(NC(=O)C3=CC=CN4CCS(=O)(=O)N=C34)cc2)cc1,/,.,/,/,?
COC(=O)[C@@H]1CC[C@H](C)[C@@H](c2ccc(C)cc2)N1C(=O)c1ccc(/C=N/OC[C@@H](O)COCc2ccco2)cc1,.,6.6µM,.,.,6.6µM
COc1ccc(C(=O)Nc2c(N)nc(SCC(=O)Nc3ccc(NC(C)=O)cc3)[nH]c2=O)cc1,.,10.4µM,.,.,2.62µM
Cc1ccc(OCn2c(=O)sc3ccccc32)cc1,47,.,65,.,/
O=S1(=O)C2CC3CCC2(CN1Cc1cccc(F)c1)O3 (configuration not stated),.,/,.,/,/
Cc1nn(-c2ccccc2)c(C)c1[N+](=O)[O-],.,?,.,.,?
O=C(C[n+]1cc(Br)cc(Br)c1)c1ccccc1,.,.,.,.,0.165µM
CCC1CCCCN1C(=O)CN1C(=O)c2ccccc2S1(=O)=O (configuration not stated),/,?,/,/,.
COc1ccc(N2CCN(C(CNC(=O)c3cccc(Cl)c3)c3cccnc3)CC2)cc1 (configuration not stated),.,?,.,.,1.85µM
Cc1cc(Cl)ccc1C(=O)C1CCCN(C(=O)c2ccc3ncccc3c2)C1 (configuration not stated),.,.,.,.,?
COc1cccc(C(C(=O)NCC2CCCO2)N(C(=O)Cn2nnc3ccccc32)c2ccc(NC(C)=O)cc2)c1 (configuration not stated),.,?,.,.,.
CC(=O)Nc1ccc(-n2nnnc2SCC(=O)Nc2cccc(NC(=O)c3ccco3)c2)cc1,.,?,.,.,?
Cc1cc(N2CCCCC2)nc(SCc2ccc(C#N)cc2)n1,.,14.7µM,.,.,/
O=C1C2C3C=CC(C4CC34)C2C(=O)N1/N=C/c1ccc(-c2ccc([N+](=O)[O-])cc2)o1 (configuration not stated),.,.,.,.,.
O=C(NC1CCCC1)c1cccc2c1C(=O)c1ccc(Cl)cc1S2(=O)=O,/,.,/,/,?
SMILES,Cycloheximide cs,Pf growth 48h,Shiga inhibitor,LmPK inhibitor,Pf growth 96h
Oc1ccc(Br)cc1/C=N/N1CCN(Cc2ccccc2)CC1,.,.,.,.,.
CCOC(=O)C1(Cc2ccccc2Cl)CCN(C(=O)CCn2ccnc2C)CC1,42,.,68,.,?
O=C(CSc1nc2ccccc2o1)Nc1ccc(N2CCOCC2)cc1,46.8,.,62.4,.,.
CCOc1c(Cl)cc(CNCC(C)C)cc1OC,.,/,.,.,.
Cc1cccc(NC(=S)N2CCC(N(C)CC3CCCO3)CC2)c1 (configuration not stated),.,.,.,.,?
CCN(CC)CCNC(=O)c1ccc(NC(=O)c2ccccc2-c2ccc(C(F)(F)F)cc2)cc1,.,13µM,.,.,9.3µM
CCCCN1C(=O)C(=O)N(CC(=O)Nc2sc(CC)cc2C(=O)OCC)C1=O,/,.,/,/,.
CCOc1ccc(NC(=O)C(c2ccccn2)N(C(=O)CCl)c2ccc(OC)cc2)cc1 (configuration not stated),55,.,77,.,?
CC(C)N(C(=O)Cn1cc(SCC(=O)NCc2ccco2)c2ccccc21)C(C)C,.,.,.,.,.
COc1cc(C(=O)Nc2cc(C)ccn2)ccc1OCC(=O)N1CCOCC1,42,.,51,.,.

# Compound activity: PubChem BioAssay, National Center for Advancing Translational Sciences (NCATS)
